# From PMC12136788
# In all, about 5,800 sequences were measured (“enrichment r”: median about 0.68, highest 2% from about 11 on). The list comes from a sample in which the highest values are over-represented; it also holds similar and randomly drawn sequences.
# B1: chr16:785952:786377:-|CDS|ENSG00000007376|control|control|control (ssRNA)
# RNA: GGGAGUUCUACAGUCCGACGAUCCAGUCGCUGGACCAGCUCGUGCAGGCCUUACGGGCCACCCCCGACCCUGACCCCGAGGAUAGGGGCCCCAGGCCAGGCAGCCCCUCCGCACUCCUGCCUGGGCCCGGCCGGCCUCCUCCACAACAGAGGAUUGAGCAUCA
# B2: chr1:162783069:162783171:+|3pUTR|ENSG00000162733|unk|FALSE|unique (ssRNA)
# RNA: GGGAGUUCUACAGUCCGACGAUCUGAAAGUAGUUCAAAUUUGAAUUAGAAGAAUGAAGCUAGGACUUAUUUGGAAAAGGAGAUAGAAAAAAAAUGAUCAGAAACUGUGGGGCCUUAUUACCUUUGCAGUAAGUUAUCUUCUUCCAACAGAGGAUUGAGCAUCA
# B3: chr15:64957256:64957357:+|3pUTR|ENSG00000166839|msi1|FALSE|unique (ssRNA)
# RNA: GGGAGUUCUACAGUCCGACGAUCGCUGGAAAAUUGAAACAUAAUUUCACAAUUAUUCCUUUUUCCACCUUAAAUAAUAAGAGUAGAAUACUUUCUGUGUUUUUAUCUUAUACACAUGAAUAAAUGCUAUGGCUUAUCACAGUUCAACAGAGGAUUGAGCAUCA
# B4: ENSG00000114744:stop:overlap|stop_codon|ENSG00000114744|stop_codon|NA|stop_codon (ssRNA)
# RNA: GGGAGUUCUACAGUCCGACGAUCAACAAGCAUUGGAAGAGAUGAAGACAAAUCACUGUAGGAGAGUUGUUCGCAACAUCAAGUAGUACCAGUUUUAAGGUUUUAAUUCAUUUGAAUCACUUAUGAAUUGAUGAUAUACAGCAACAACAGAGGAUUGAGCAUCA
# B5: ENSG00000066855:stop:overlap|stop_codon|ENSG00000066855|stop_codon|NA|stop_codon (ssRNA)
# RNA: GGGAGUUCUACAGUCCGACGAUCGAGUGUUGUCCCUUCCAGCUGGCUUUAUUCAGCCCCACGUGUCCAAGCAUUGUCUGGGAUAGCCUUGUAUUGGAAAACCUGGCCCAUUCUGUAAAUAAAGGCUCCACUAGAAAAGACUCGCAACAGAGGAUUGAGCAUCA
# B6: chr1:184691659:184691688:-|3pUTR|ENSG00000116406|msi1_unk|FALSE|overlapping (ssRNA)
# RNA: GGGAGUUCUACAGUCCGACGAUCCUCCAACGUUGUAAUUACAACUCUACAUUCAUUUACUUACUUGACAUACUGCCACAAAGUAGUUUUUGAGUUCAUUAAAAAUUCCAAAGGCAUUAGUUGUUUUUUUUUUUUUUAGUGUUUCAACAGAGGAUUGAGCAUCA
# B7: chr15:93027272:93027374:+|3pUTR|ENSG00000173575|unk|total|mutant (ssRNA)
# RNA: GGGAGUUCUACAGUCCGACGAUCCCAGGAAUCUGUGAGGAUGGUAUUCCCUGGAGUCUGGCUUUGAAAGAUUUCAUUGUUGGCCGAAAUAACAGGUUGAGAAAGAGGGAGUCCGCAUCACCUAAAACCUGCACGUGAACAAGGCAACAGAGGAUUGAGCAUCA
# B8: ENSG00000141127:stop:overlap|stop_codon|ENSG00000141127|stop_codon|NA|stop_codon (ssRNA)
# RNA: GGGAGUUCUACAGUCCGACGAUCAUUCAUCAUGUAUGGAGCUAUCAAAGAAAAUUGCAGACUUUUUCCCCCUUUCUCUUCUCUAGGCGGCUAGGGGUGGAGAUGGGCAAAGUGCAGGUUUACCAGGAACCUAACAGAGAAACACAACAGAGGAUUGAGCAUCA
# B9: chr22:31279490:31279591:+|3pUTR|ENSG00000182541|msi1|total|mutant (ssRNA)
# RNA: GGGAGUUCUACAGUCCGACGAUCAGCAGCUUGGGCUGGGAAGAGGUGGUGGCAGAGUCUCAAAGCUGAGAUGCUGAGAGAGACCGCUCCCUGAGCUGGGCCAUCUGACUUCUACCUCCCAUGUUUGCUCUCCCAACUCAUCCGCAACAGAGGAUUGAGCAUCA
# B10: chr5:43295829:43295944:-|CDS|ENSG00000112972|unk|total|mutant (ssRNA)
# RNA: GGGAGUUCUACAGUCCGACGAUCAAUAUCCCCGCUUUAUUCUAAAGUCAAACUUUAAAAUUUCAUGGCUUAUAUGAAUUUCACCGUUUCCUUGGACUUCUCUUUCAGAGGGAAAUGAUAAAGAUUUUACCUUGAAUGAUUUUGCAACAGAGGAUUGAGCAUCA
# B11: chr12:76028505:76028606:-|3pUTR|ENSG00000139289|msi1|total|mutant (ssRNA)
# RNA: GGGAGUUCUACAGUCCGACGAUCAAGUCUUGGUCAGUAUUUUUCCAGCAUUUAAAUUGAAACGGUCAGUAUCCGACCACUGCCCGGUUAUGCCGUCAAGAAAUAAAAACCGAAUUACAUGCUACAGAUGUCUUUAUUCUCCUUCAACAGAGGAUUGAGCAUCA
# B12: ENSG00000198589:be:win_5851|CDS|ENSG00000198589|bound_else_gene|NA|bound_elsewhere_windowed (ssRNA)
# RNA: GGGAGUUCUACAGUCCGACGAUCACUCAACUAAUCCAGAAAAUUAUCAACAUUCUCACAGACAAGCAUGGAGCCUGGGGAAAUUCUGCAGUGAGUCGUCCUCUUGAGUUCUGGCGCCUUGACUACUGGGAAGAUGACUUGCGGCAACAGAGGAUUGAGCAUCA
# B13: chr19:14961309:14961997:-|three_prime_utr|ENSG00000105143|control|control|control (ssRNA)
# RNA: GGGAGUUCUACAGUCCGACGAUCGAUUCACUUACCCACUCACCAACUCAUUCAUUCAUGUCUUUCUGGGAUGAUUUCAUCACUAGUUGACUUCCUUGUUCAUCUGUUCAUUCAUUCAUUCUUCUAUGCAUUGGUUAGUUCAUGCAACAGAGGAUUGAGCAUCA
# B14: chr15:60347444:60347559:-|3pUTR|ENSG00000182718|msi1_unk|total|mutant (ssRNA)
# RNA: GGGAGUUCUACAGUCCGACGAUCUAACAGUCCCCGUGGCCAUCCCUGUGAGGGUGACGUCCGCAUUACCCCCAACCUCAUUUCCGUUGCCUAAGCAUUGCCUGGCCUUCCUGUCCCGUCUCUCCUGUAAGCCAAAGAAAUGAACAACAGAGGAUUGAGCAUCA
# B15: chr16:5044585:5044836:-|CDS|ENSG00000153446|control|control|control (ssRNA)
# RNA: GGGAGUUCUACAGUCCGACGAUCGAGUAGCUGGGACUACAGGAGCGUGCCACCAUACCUGGCUAAUUUUUAUAUUUUUUUAGUAGAGACAGGGUUUCAUCAUGUUGCUCAUGCUGGUCUCGAACUCCUGAUCUCAAGAGAUCCCAACAGAGGAUUGAGCAUCA
# B16: chr5:144162273:144162391:-|CDS|ENSG00000145817|unk|total|mutant (ssRNA)
# RNA: GGGAGUUCUACAGUCCGACGAUCCCCACCGGCUGGCAAAAUCCAGUUUGGCUAUGUAUACGGGAUCAGUGCAAUUGGAUGUCCCGGAAUGUUUUGUUUAUUAAACUUAAUGAGUAUGACAGGUGUUUCAUUUGGUUGUGUGGCCAACAGAGGAUUGAGCAUCA
# B17: chr5:72990507:72990614:+|CDS|ENSG00000157107|unk|FALSE|unique (ssRNA)
# RNA: GGGAGUUCUACAGUCCGACGAUCGUAUGGGAUGUAUUCAAAACAUCUACAGAGAAAUUAGCAAAUUGUCACUUGGAUCUUGUUAGAAAAUUACAAGAAUUAAUAAAGGAAGUUCAGAAGUAUGGAGAAGAACAAGUAAAGUCUCAACAGAGGAUUGAGCAUCA
# B18: chr2:11642538:11642650:+|3pUTR|ENSG00000196208|unk|total|mutant (ssRNA)
# RNA: GGGAGUUCUACAGUCCGACGAUCCGAAGAGUUGAUGUCAAUCUUUUUUUCCUAAGAAAAAAAGUCCGCGAGUAUUAAAUAUUCCGAUCAAUGUUUAUAAAAUGAUUACUUUGUAUAUCUCAUUAUUCCUAUUUUGGAAUAAAACAACAGAGGAUUGAGCAUCA
# B19: chr4:185586528:185586629:-|3pUTR|ENSG00000154556|msi1|FALSE|unique (ssRNA)
# RNA: GGGAGUUCUACAGUCCGACGAUCAUCCAUAUGAUAUGUUGUACAUUUUAUGGAAAUGUAAUAGAAUCUCACACAUUAUUUUAUAGAAAUAGAGUACAGAAGCAUCACAAGUAUUAAAGUUGGUUUUAGCAAGGAUUAGGAUUACAACAGAGGAUUGAGCAUCA
# B20: chr3:11557766:11557867:-|3pUTR|ENSG00000144560|msi1|total|mutant (ssRNA)
# RNA: GGGAGUUCUACAGUCCGACGAUCCUGGACUGCAGACUCUACCAAUCACGGGCAUUUUAUCUUCUCUGAACACUGCAGUUUGUCCGACCCGAGCUGAGGUUGGAGGAUUCCACCGUGCUUUAAACGUGAUGCAUGUUUUAAUGGCAACAGAGGAUUGAGCAUCA
# B21: ENSG00000136451:be:win_3101|3pUTR|ENSG00000136451|bound_else_gene|NA|bound_elsewhere_windowed (ssRNA)
# RNA: GGGAGUUCUACAGUCCGACGAUCUUCCAUUUAUACCCUACUGUGUCAGUUCAAGCAUCAAAAUACCUUGCAUCUGAGACAGACUUCCUACAUCAGGGACAGGUAUCUGUGUGUCAUUAUACAAAACAGUUCUAGGGGGUUGAACAACAGAGGAUUGAGCAUCA
# B22: ENSG00000136451:be:win_3251|3pUTR|ENSG00000136451|bound_else_gene|NA|bound_elsewhere_windowed (ssRNA)
# RNA: GGGAGUUCUACAGUCCGACGAUCCUUAGUGUAAAAUAAUUUUAUAAAUGAUCUUUUGUACUUUAGGACAUUAAAUUGUACAACUUUUGUAUAUAUAAAAGCUUAGGAACUUUCUGUUUAGCAGGAAGGCAACACAUUCCUACACAACAGAGGAUUGAGCAUCA
# B23: chr17:57972098:57972209:-|3pUTR|ENSG00000136451|unk|FALSE|bound_elsewhere (ssRNA)
# RNA: GGGAGUUCUACAGUCCGACGAUCCUAGAAUGUGGUUGUCAGAACCCUGAAAGUAUUAGUUCUAAAAAAAAAAAGAUAUAUACUAGAAGUAAUUGUUUUAUCAAUUCAUUGUAUAAUAAACAGGAGUGAGACUUCAUUGUAUGACAACAGAGGAUUGAGCAUCA
# B24: ENSG00000136451:be:win_3151|3pUTR|ENSG00000136451|bound_else_gene|NA|bound_elsewhere_windowed (ssRNA)
# RNA: GGGAGUUCUACAGUCCGACGAUCUGAGACAGACUUCCUACAUCAGGGACAGGUAUCUGUGUGUCAUUAUACAAAACAGUUCUAGGGGGUUGAACUACAUAGUAAAAAAAUAAAAUAAAUAGUACUUAGUGUAAAAUAAUUUUACAACAGAGGAUUGAGCAUCA
# B25: ENSG00000136451:be:win_3201|3pUTR|ENSG00000136451|bound_else_gene|NA|bound_elsewhere_windowed (ssRNA)
# RNA: GGGAGUUCUACAGUCCGACGAUCAACAGUUCUAGGGGGUUGAACUACAUAGUAAAAAAAUAAAAUAAAUAGUACUUAGUGUAAAAUAAUUUUAUAAAUGAUCUUUUGUACUUUAGGACAUUAAAUUGUACAACUUUUGUAUAUCAACAGAGGAUUGAGCAUCA
# B26: chr15:60490033:60490134:-|3pUTR|ENSG00000069667|unk|FALSE|unique (ssRNA)
# RNA: GGGAGUUCUACAGUCCGACGAUCUGCUGGAUUUGGGACAUGCUUUUCUCUUUAAAUACAUAAUAUCAUUAUAUAAAUUAUUCUAGAGUGUAUUUAAUUAGGAUAAAAUUACUUCCUUAGUAUGGAUAUUUGACAUCUAUAGGGCAACAGAGGAUUGAGCAUCA
# Molecular target: T1, UNK ZnF1-6 (called full-length) (human, UniProt Q9C0B0 30-357)
# T1 sequence: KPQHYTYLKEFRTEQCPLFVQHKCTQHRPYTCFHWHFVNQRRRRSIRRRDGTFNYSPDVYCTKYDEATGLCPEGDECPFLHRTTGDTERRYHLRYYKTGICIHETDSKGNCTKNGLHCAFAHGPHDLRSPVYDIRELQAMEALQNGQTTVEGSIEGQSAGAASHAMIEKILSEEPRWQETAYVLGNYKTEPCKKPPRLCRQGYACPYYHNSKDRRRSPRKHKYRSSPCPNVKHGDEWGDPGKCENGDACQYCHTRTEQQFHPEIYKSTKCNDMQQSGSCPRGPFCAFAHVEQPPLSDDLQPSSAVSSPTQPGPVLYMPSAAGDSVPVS
# Assay: nsRBNS (natural sequence RNA bind-n-seq); RBNS binding buffer (assumed for nsRBNS): 25 mM Tris pH 7.5, 150 mM KCl, 3 mM MgCl2, 0.01% Triton X-100, 500 ug/ml BSA, 20 U/ml SUPERase-In, 4 C; UNK is unkempt and MSI1 is Musashi-1; names of the RNAs are library labels; protein concentration not given here; high values mean tight binding
row,Binder,binding signal
1,B1,0.526 enrichment R
2,B2,1.05 enrichment R
3,B3,0.535 enrichment R
4,B4,2.3 enrichment R
5,B5,0.862 enrichment R
6,B6,8.44 enrichment R
7,B7,0.486 enrichment R
8,B8,0.392 enrichment R
9,B9,0.701 enrichment R
10,B10,0.421 enrichment R
11,B11,0.271 enrichment R
12,B12,0.85 enrichment R
13,B13,0.569 enrichment R
14,B14,0.662 enrichment R
15,B15,2.13 enrichment R
16,B16,0.596 enrichment R
17,B17,3.86 enrichment R
18,B18,0.544 enrichment R
19,B19,11.6 enrichment R
20,B20,0.682 enrichment R
21,B21,0.463 enrichment R
22,B22,6.05 enrichment R
23,B23,4.83 enrichment R
24,B24,44 enrichment R
25,B25,96.7 enrichment R
26,B26,4.69 enrichment R
